What all share (conditions): primary human HUVEC with PBMC; actives raise or lower the signal
Experiment [1] can be described thus: BSK_LPS_PGE2: BioMAP Diversity Plus: LPS Assay for Prostaglandin E2 (PGE2) Biomarker Activity (AID 2283082).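 For AC50: secreted prostaglandin E2 measured by ELISA in LPS-stimulated co-culture.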 Put shortly:
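LPS-activated HUVEC/PBMC co-culture; cmpd dosed, 24 h; PGE2 by ELISA; bidirectional fit vs DMSO; SRB (0.1%, TCA-fixed, 560 nm) in parallel plates for overt cytotox.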

Read-out in experiment [2]: Macrophage colony-stimulating factor (MCSF), CSF1 (gene 1435)
The experiment is described as follows: BSK_LPS_MCSF: BioMAP Diversity Plus: LPS Assay for Macrophage colony-stimulating factor (MCSF) Biomarker Activity (AID 2283083). Put shortly:
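HUVEC–PBMC co-culture, M-CSF measured by ELISA 24 h after chemical dosing. Fitted in both directions relative to DMSO as negative control; overt cytotoxicity assessed by SRB total-protein staining in parallel cultures.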

Read-out in experiment [3]: Tissue Factor, F3 (gene 2152)
The experiment is described as follows: BSK_LPS_TissueFactor: BioMAP Diversity Plus: LPS Assay for Tissue Factor Biomarker Activity (AID 2283084). A digest of the protocol:
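Human umbilical vein endothelial cells co-cultured with PBMC were dosed with compound. Cell-surface CD142 was measured by ELISA 24 h later. Activity was fitted bidirectionally against DMSO, with SRB total-protein staining in parallel cultures for cytotoxicity.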

Read-out in experiment [4]: Tumor necrosis factor (Homo sapiens) (UniProt P01375)
The experiment is described as follows: BSK_LPS_TNFa: BioMAP Diversity Plus: LPS Assay for Tumour Necrosis Factor alpha (TNFa) Biomarker Activity (AID 2283085). A digest of the protocol:
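Read-out is ELISA of TNFa in primary human endothelial cell–PBMC co-cultures at 24 h after compound. Activity in either direction was fitted against DMSO.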

Read-out in experiment [5]: Vascular cell adhesion molecule 1 (VCAM1), VCAM1 (gene 7412)
As to the kind of experiment: BSK_LPS_VCAM1: BioMAP Diversity Plus: LPS Assay for Vascular cell adhesion molecule 1 (VCAM1) Biomarker Activity (AID 2283086). A digest of the protocol: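 HUVEC + PBMC co-culture, LPS system; compound 24 h; VCAM-1 by ELISA; bidirectional fit vs DMSO control; parallel SRB (0.1%, TCA-fixed, 560 nm) for cytotoxicity.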

Read-out in another experiment: CD38, CD38 (gene 952)
As to the kind of experiment: BSK_SAg_CD38: BioMAP Diversity Plus: SAg Assay for CD38 Biomarker Activity (AID 2283087). Put shortly:
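Human HUVEC plus PBMC co-culture stimulated with superantigen; CD38 measured by ELISA 24 h after chemical dosing. Fluorescence read-out, bidirectional fit against DMSO; cytotoxicity tracked in parallel by SRB and Alamar Blue.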

Read-out in another experiment: CD40, CD40 (gene 958)
As to the kind of experiment: BSK_SAg_CD40: BioMAP Diversity Plus: SAg Assay for CD40 Biomarker Activity (AID 2283088). A digest of the protocol:
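HUVEC plus PBMC co-culture, superantigen-activated, with CD40 read by ELISA 24 h after dosing. Curves fitted in both directions against DMSO. Overt cytotoxicity checked by parallel SRB total-protein staining.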

Read-out in the next experiment: CD69, CD69 (gene 969)
The experiment is described as follows: BSK_SAg_CD69: BioMAP Diversity Plus: SAg Assay for CD69 Biomarker Activity (AID 2283089).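 For AC50: cell surface CD69 protein quantified by ELISA with fluorescence detection.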 Put shortly:
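ELISA, fluorescence read-out: CD69 on human umbilical vein endothelial cell + PBMC co-culture, 24 h post-dosing. Gain or loss of signal fitted bidirectionally against DMSO baseline.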

Read-out in experiment [6]: Monocyte Chemoattractant Protein-1 (MCP1), CCL2 (gene 6347)
As to the kind of experiment: BSK_SAg_MCP1: BioMAP Diversity Plus: SAg Assay for Monocyte Chemoattractant Protein-1 (MCP1) Biomarker Activity (AID 2283090). A digest of the protocol: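 MCP-1 levels in the endothelial–PBMC SAg co-culture were quantified by ELISA at 24 h post-dosing; both increases and decreases versus DMSO scored. Cytotoxicity monitored by SRB total protein in parallel cultures.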

Read-out in experiment [7]: E-selectin (Homo sapiens) (UniProt P16581)
The experiment is described as follows: BSK_SAg_Eselectin: BioMAP Diversity Plus: SAg Assay for Eselectin Biomarker Activity (AID 2283091). Put shortly: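 Human umbilical vein endothelial cells co-cultured with peripheral blood mononuclear cells, SAg system. E-selectin is measured by ELISA 24 h after dosing and fitted bidirectionally against DMSO. Cytotoxicity is checked by SRB staining of parallel cultures.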

Activity calls are given as the source filed them. Rule for the calls: active = hit-call score of the fitted dose curve at least 0.9, where 1 is the maximum; inactive = score below 0.9.

Here are results for 17 compounds from PubChem BioAssay (EPA / NIEHS).

E-selectin (Homo sapiens), sequence (P16581 whole entry, looked up): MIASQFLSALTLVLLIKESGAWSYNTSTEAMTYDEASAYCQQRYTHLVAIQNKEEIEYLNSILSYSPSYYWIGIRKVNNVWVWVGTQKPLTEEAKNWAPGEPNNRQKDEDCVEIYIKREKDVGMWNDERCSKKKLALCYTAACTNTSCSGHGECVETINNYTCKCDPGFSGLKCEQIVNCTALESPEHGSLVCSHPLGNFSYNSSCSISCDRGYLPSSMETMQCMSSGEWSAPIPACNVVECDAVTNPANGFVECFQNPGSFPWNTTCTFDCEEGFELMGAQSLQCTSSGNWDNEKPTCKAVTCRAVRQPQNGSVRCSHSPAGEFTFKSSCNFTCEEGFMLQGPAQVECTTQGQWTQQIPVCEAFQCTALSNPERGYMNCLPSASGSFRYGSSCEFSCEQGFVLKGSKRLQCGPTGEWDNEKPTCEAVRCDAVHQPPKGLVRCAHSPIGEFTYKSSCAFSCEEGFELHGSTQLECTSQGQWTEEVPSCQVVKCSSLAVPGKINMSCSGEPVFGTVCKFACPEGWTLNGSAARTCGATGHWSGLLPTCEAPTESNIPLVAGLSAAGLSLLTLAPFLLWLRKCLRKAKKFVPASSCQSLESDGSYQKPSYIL
Tumor necrosis factor (Homo sapiens), sequence (P01375 whole entry, looked up): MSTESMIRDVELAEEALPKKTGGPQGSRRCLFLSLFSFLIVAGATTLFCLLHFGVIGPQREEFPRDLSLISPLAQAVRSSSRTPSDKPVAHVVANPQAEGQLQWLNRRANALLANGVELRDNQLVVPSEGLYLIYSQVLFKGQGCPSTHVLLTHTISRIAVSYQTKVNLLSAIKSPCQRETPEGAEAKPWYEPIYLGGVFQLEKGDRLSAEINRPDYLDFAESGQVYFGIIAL

Regarding `CCCCCCOC(=O)c1ccccc1C(=O)OCCCCCC`, the outcome was “inactive” in [1]; “inactive” in [3]; “inactive” in experiment [4]; “inactive” with CD69, CD69 (gene 969); “inactive” in experiment [6]. Besides, the AC50 – broadly, the midpoint of the concentration-response curve, whichever way the signal moves – in experiment [2] is 20 µM (active); in [5] it was 20 µM (active); with CD38, CD38 (gene 952), 32.1 µM (active); in the experiment with CD40, CD40 (gene 958), 32.9 µM (active); in experiment [7], 32.6 µM (active).

With `CCCCCCCCCC[N+](C)(C)CCCCCCCCCC`, the AC50 in experiment [1] was 3.88 µM (active); in [2], 3.79 µM (active); in experiment [3] it was 4.31 µM (active); in [4], 3.79 µM (active); in experiment [5], 7.43 µM (active); with CD38, CD38 (gene 952) it was 2.38 µM (active). The half-maximal activity concentration (AC50) with CD40, CD40 (gene 958) was 4.45 µM (active); with CD69, CD69 (gene 969), 4.61 µM (active); in [6], 3.45 µM (active); in experiment [7], 2.19 µM (active).

For the compound `CC#Cc1cc(C)nc(Nc2ccccc2)n1`, the concentration at half-maximal activity (AC50) in [1] is 8.96 µM (active). The outcome in [2] is “inactive”; in experiment [3] it was “inactive”; in experiment [5], “inactive”; with CD38, CD38 (gene 952), “inactive”; with CD40, CD40 (gene 958), “inactive”; in the experiment with CD69, CD69 (gene 969) it was “inactive”. The outcome in experiment [6] and in experiment [7] was inactive.

Consider `CCOP(=S)(OCC)SCSC(C)(C)C`, for which the outcome is “inactive” in experiment [1]; “inactive” in experiment [2]; “inactive” in experiment [3]; “inactive” in experiment [5]; “inactive” with CD38, CD38 (gene 952); “inactive” with CD40, CD40 (gene 958). Moreover, the outcome with CD69, CD69 (gene 969) is “inactive”; in experiment [6], “inactive”. Also, the AC50 in experiment [7] is 39 µM (active).

With `Cc1ccc(O)c(C)c1`, the AC50 in experiment [1] is 3.27 µM (active); in experiment [5] it was 4.7 µM (active). In addition, the outcome is “inactive” in experiment [2]; “inactive” in experiment [3]; “inactive” with CD38, CD38 (gene 952); “inactive” with CD40, CD40 (gene 958); “inactive” with CD69, CD69 (gene 969); “inactive” in experiment [6]. Further, the outcome in experiment [7] was inactive.

With `Nc1ccc(-c2ccc(N)cc2)cc1`, the half-maximal activity concentration (AC50) in [1] was 8.27 µM (active). In addition, the outcome in experiment [2] was “inactive”; in experiment [3], “inactive”; in [5], “inactive”; in the experiment with CD38, CD38 (gene 952), “inactive”; with CD40, CD40 (gene 958) it was “inactive”; with CD69, CD69 (gene 969), “inactive”. Also, the outcome in experiment [6] and in experiment [7] was inactive.

In the case of `ClC(Cl)=C(c1ccc(Cl)cc1)c1ccc(Cl)cc1`, the AC50 was 8.02 µM (active) in experiment [1]; 32.3 µM (active) in [3]; 30.4 µM (active) in experiment [5]; 33.3 µM (active) with CD38, CD38 (gene 952); 32.5 µM (active) with CD40, CD40 (gene 958); 30.6 µM (active) in the experiment with CD69, CD69 (gene 969). Moreover, the AC50 in [6] is 39.2 µM (active); in experiment [7], 32.2 µM (active).

Turning to `CCC(C)c1cc([N+](=O)[O-])cc([N+](=O)[O-])c1O` (centres undefined), the AC50 is 6.51 µM (active) in [1]; 20 µM (active) in [2]; 20 µM (active) in experiment [5]; 18.7 µM (active) with CD38, CD38 (gene 952); 14.3 µM (active) with CD40, CD40 (gene 958); 12.4 µM (active) with CD69, CD69 (gene 969). Also, the AC50 in experiment [6] was 23.5 µM (active); in [7], 14.2 µM (active). In addition, the result in [3] was inactive.

`C=CC(=O)NCNC(=O)C=C`: the outcome was “inactive” in [1]; “inactive” in experiment [2]; “inactive” in experiment [3]; “inactive” in experiment [5]; “inactive” in the experiment with CD38, CD38 (gene 952); “inactive” with CD40, CD40 (gene 958). The outcome with CD69, CD69 (gene 969) is “inactive”; in experiment [6], “inactive”; in experiment [7] it was “inactive”.

With `Cc1ccccc1O`, the half-maximal activity concentration (AC50) in experiment [1] was 3.97 µM (active). Besides, the outcome in experiment [2] was “inactive”; in experiment [3], “inactive”; in [5], “inactive”; with CD38, CD38 (gene 952) it was “inactive”; with CD40, CD40 (gene 958), “inactive”; with CD69, CD69 (gene 969), “inactive”. The outcome in [6] and in experiment [7] was inactive.

On to `Oc1ccc(C(c2ccc(O)cc2)(C(F)(F)F)C(F)(F)F)cc1`, for which the half-maximal activity concentration (AC50) in experiment [1] was 19.6 µM (active); in [2] it was 20.1 µM (active); in experiment [3] it was 37.9 µM (active); in experiment [5] it was 23.9 µM (active); with CD38, CD38 (gene 952), 20.6 µM (active); with CD40, CD40 (gene 958), 18.3 µM (active). For the same compound, the AC50 with CD69, CD69 (gene 969) was 26.6 µM (active); in experiment [6] it was 26.5 µM (active); in [7], 19.8 µM (active).

On to `CC1=C2C[C@H]3[C@@H](CC=C4C[C@@H](O)CC[C@@]43C)[C@@H]2CC[C@]12O[C@@H]1C[C@H](C)CN[C@H]1[C@H]2C`, for which the outcome in [1] is “inactive”; in experiment [2] it was “inactive”; in experiment [3] it was “inactive”; in experiment [5], “inactive”; in the experiment with CD38, CD38 (gene 952), “inactive”; with CD40, CD40 (gene 958), “inactive”. Further, the outcome was “inactive” with CD69, CD69 (gene 969); “inactive” in experiment [6]; “inactive” in experiment [7].

Regarding `Clc1ccc(C(Cl)(Cl)Cl)cc1`, the outcome in [1] was “inactive”; in experiment [2] it was “inactive”; in experiment [3], “inactive”; in experiment [5] it was “inactive”; in the experiment with CD38, CD38 (gene 952), “inactive”; with CD40, CD40 (gene 958), “inactive”. For the same compound, the outcome with CD69, CD69 (gene 969) was “inactive”; in experiment [6], “inactive”; in experiment [7] it was “inactive”.

With `ClC1=C(Cl)[C@]2(Cl)[C@@H]3[C@@H](Cl)[C@H]4O[C@H]4[C@@H]3C1(Cl)C2(Cl)Cl`, the outcome in experiment [1] is “inactive”; in experiment [2], “inactive”; in experiment [3], “inactive”; in experiment [5] it was “inactive”; in the experiment with CD69, CD69 (gene 969), “inactive”; in [6] it was “inactive”. Besides, the AC50 with CD38, CD38 (gene 952) is 8.15 µM (active); with CD40, CD40 (gene 958) it was 11.6 µM (active); in experiment [7], 9.42 µM (active).

Regarding `CCNc1nc(NC(C)C)nc(SC)n1`, the outcome in experiment [1] is “inactive”; in experiment [2], “inactive”; in experiment [3] it was “inactive”; in experiment [5], “inactive”; in the experiment with CD40, CD40 (gene 958) it was “inactive”; with CD69, CD69 (gene 969), “inactive”. Besides, the outcome in [6] and in [7] was inactive. For the same compound, the AC50 in the experiment with CD38, CD38 (gene 952) is 14.9 µM (active).

Regarding `CN(C)CCO`, the outcome in experiment [1] is “inactive”; in experiment [2], “inactive”; in experiment [3], “inactive”; in experiment [5], “inactive”; with CD38, CD38 (gene 952), “inactive”; with CD40, CD40 (gene 958), “inactive”. Further, the outcome in the experiment with CD69, CD69 (gene 969) is “inactive”; in experiment [6] it was “inactive”; in experiment [7], “inactive”.

`CO/C=C(/C(=O)OC)c1ccccc1COc1cccc(C(F)(F)F)n1`: the result in experiment [1] and in [3] was inactive. Besides, the half-maximal activity concentration (AC50) in experiment [2] was 12 µM (active); in experiment [5] it was 13.4 µM (active); with CD38, CD38 (gene 952) it was 6.48 µM (active); in the experiment with CD40, CD40 (gene 958), 7.75 µM (active); with CD69, CD69 (gene 969) it was 5.07 µM (active); in experiment [6] it was 8.9 µM (active). Further, the AC50 in experiment [7] was 6.75 µM (active).
